This note sets out measurements from PubChem BioAssay (EPA / NIEHS).

SMILES strings stand for the structures. Values joined by “and” are separate entries in the source; they are usually repeats but may differ in a detail not shown here. Equal entries are not always repeated. Results filed as inconclusive are left out. Some structures have more than one record in an assay (separate samples or runs), and their calls can disagree. Active and inactive are the calls of the source. The calls were made as follows: active = hit-call score of the fitted dose curve at least 0.9, where 1 is the maximum; inconclusive = response in the unintended direction; inactive = score below 0.9.

Cellular tumor antigen p53 (Homo sapiens), sequence (P04637 whole entry, looked up): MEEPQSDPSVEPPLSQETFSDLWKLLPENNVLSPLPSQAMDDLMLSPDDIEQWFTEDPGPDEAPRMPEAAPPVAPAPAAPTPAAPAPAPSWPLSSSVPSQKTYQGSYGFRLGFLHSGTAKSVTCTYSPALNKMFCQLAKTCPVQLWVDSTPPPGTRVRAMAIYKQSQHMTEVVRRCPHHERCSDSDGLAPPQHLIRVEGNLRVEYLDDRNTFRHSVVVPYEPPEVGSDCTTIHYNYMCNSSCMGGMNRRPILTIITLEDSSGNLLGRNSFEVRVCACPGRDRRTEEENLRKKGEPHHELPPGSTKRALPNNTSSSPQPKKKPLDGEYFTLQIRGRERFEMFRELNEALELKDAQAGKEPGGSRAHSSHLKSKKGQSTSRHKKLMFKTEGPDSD

Test system in the first assay: not listed separately
Kind of assay: TOX21_p53_BLA_p5_viability: Viability Assessment in the Tox21 HCT-116 p53 Agonism Beta-lactamase Assay, Phase 5 (AID 2283600). In a few lines:
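Here cell health was gauged by ATP levels in wells holding 4000 cells, each treated 16 h with DMSO-delivered compounds at 217-fold dilution; reduced luminescence marked toxicity.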
Regarding `O=S(=O)(O)c1ccc2cc(O)ccc2c1`, the molecule was called inactive.
Still for that read-out and setting: the value for `CCCC=O` was “inactive”; that for `CC(C)(C)c1ccc(O)c(O)c1` was “inactive”.
As for `Oc1c(Cl)cc(Cl)cc1Sc1cc(Cl)cc(Cl)c1O`, the AC50 (as a rule, the midpoint of the concentration-response curve, whichever way the signal moves) is 82 µM (active) and 85.7 µM (active); the molecule was called inactive.
As for `CCC(=O)C=Cc1ccc(OC)cc1`, the molecule was called inactive.
In the case of `CCCCCCCCCC=CCC1CC(=O)OC1=O` (centres undefined), the call was inactive.
Take `CCCCCC(C)OC(=O)COc1ccc(Cl)c2cccnc12` (centres undefined): the molecule was classed as inactive.
In the case of `Cc1ccc(S(=O)(=O)O)cc1`, the molecule was called inactive.
As for `CC(C)C=O`, the molecule was classed as inactive.
For the molecule `COCN(COC)c1nc(N(COC)COC)nc(N(COC)COC)n1`, the result was inactive.
With `NS(=O)(=O)O`, the molecule was classed as inactive.
On to `O=C1c2ccccc2C(=O)c2c(O)c(O)cc(O)c21`, for which the molecule was called inactive.
Take `O=C1OC(=O)c2cc(-c3ccc4c(c3)C(=O)OC4=O)ccc21`: the molecule was classed as inactive.
In the case of `CCCCCCCCCCCCCC[n+]1ccccc1`, the outcome was inactive.
As to `CCOCCOCC`, the molecule was called inactive.
Same read-out and setting: under `Cc1cc(C(C)(C)C)c(O)c(C(C)(C)C)c1` stands “inactive”.
`C=CC(=O)OCC(CO)(COCC(COC(=O)C=C)(COC(=O)C=C)COC(=O)C=C)COC(=O)C=C`: the half-maximal activity concentration (AC50) is 2.74 µM (active).
With `O=C(O)c1cccc(C(=O)O)n1`, the molecule was classed as inactive.
Take `CC1=CC(=O)c2ccccc2C1=O`: the AC50 was 37.9 µM (active) and the molecule was called inactive.
Regarding `CC=O`, the AC50 is 74.4 µM (active).
In the case of `Nc1ccc(O)c(C(=O)O)c1`, the molecule was called inactive.
As to `COc1ccccc1NC(=O)c1cc2ccccc2cc1O`, the molecule was classed as inactive.
Same read-out and setting: the value for `O=c1cc(-c2ccccc2)oc2ccc3ccccc3c12` was “inactive”; that for `NCCN` was “inactive”; that for `CC(C)(O)C(=O)c1ccccc1` was “inactive”.
Consider `c1ccc(CNc2ncnc3c2ncn3C2CCCCO2)cc1` (centres undefined), for which the result was inactive.
Take `CC(O)COc1ccccc1` (centres undefined): the molecule was classed as inactive.
The same measure, in the same setting: under `CCCCCCOC(=O)c1ccc(O)cc1` stands “inactive”.

In a further assay the target is Cellular tumor antigen p53 (Homo sapiens) (UniProt P04637). Kind of assay: TOX21_p53_BLA_p4_ratio: Tox21 HCT-116 p53 Agonism Beta-lactamase Assay, Ratio, Phase 4 (AID 2283601). In a few lines:
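Signal is the blue/green (460nm/530nm) ratio of cleaved versus uncleaved CCF4-AM substrate, read after 2 h substrate loading. Cells were HCT116 carrying the p53-responsive beta-lactamase reporter, dosed 16 h at 37C, 5% CO2; CellTiter-Glo measured in parallel.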
`O=S(=O)(O)c1ccc2cc(O)ccc2c1`: the result was inactive.
On to `CC(C)(C)c1ccc(O)c(O)c1`, for which the result was inactive.
Still for that read-out and setting: the value for `CCC(=O)C=Cc1ccc(OC)cc1` was “inactive”.
On to `CCCCCCCCCC=CCC1CC(=O)OC1=O` (centres undefined), for which the outcome was inactive.
With `CC(C)C=O`, the result was inactive.
As to `NS(=O)(=O)O`, the outcome was inactive.
As for `O=C1c2ccccc2C(=O)c2c(O)c(O)cc(O)c21`, the AC50 is 50.1 µM (active).
As to `O=C1OC(=O)c2cc(-c3ccc4c(c3)C(=O)OC4=O)ccc21`, the result was inactive.
In the case of `CCCCCCCCCCCCCC[n+]1ccccc1`, the AC50 was 21.6 µM (active).
For `Cc1cc(C(C)(C)C)c(O)c(C(C)(C)C)c1`, the result was inactive.
As to `C=CC(=O)OCC(CO)(COCC(COC(=O)C=C)(COC(=O)C=C)COC(=O)C=C)COC(=O)C=C`, the AC50 is 65 µM (active).
`O=C(O)c1cccc(C(=O)O)n1`: the result was inactive.
Regarding `CC1=CC(=O)c2ccccc2C1=O`, the outcome was inactive.
With `CC=O`, the AC50 was 62.6 µM (active).
Take `COc1ccccc1NC(=O)c1cc2ccccc2cc1O`: the concentration at half-maximal activity (AC50) was 36.1 µM (active).
In the case of `O=c1cc(-c2ccccc2)oc2ccc3ccccc3c12`, the outcome was inactive.
As for `NCCN`, the outcome was inactive.
Consider `CC(O)COc1ccccc1` (centres undefined), for which the outcome was inactive.
`CCCCCCOC(=O)c1ccc(O)cc1`: the AC50 is 67.3 µM (active) and 80 µM (active).
